Measurements: the supplement of paper PMC6555819

Key:
Assay in all cases: PBM binding z-score (relative to random genomic background probes); higher = stronger binding; sequences stand for … in GC…GCGATTGACAGCGTAGAATGAAGG
[1] = tested on: FXR:RXRa (NR concentration 270 nM, RXRa partner concentration 90 nM)
Summary of the method: (§1)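 Binding buffer was PBS pH 7.4 with 2% milk, 0.02% Triton X-100, 1 mM DTT, 0.2 mg/mL BSA and 0.4 mg/ml salmon testes DNA. In it, ligand-free nuclear receptor dimers were incubated 1 h on custom Agilent 4×180K protein-binding microarrays carrying double-stranded probes. Antibodies against each partner (one per run) detected binding, and z-scores were calculated against random background probes after regression normalization of scanned fluorescence.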

[2] = tested on: LXRa:RXRa (NR concentration 270 nM, RXRa partner concentration 90 nM)
Summary of the method: as §1

[3] = tested on: LXRa homodimer (NR concentration 270 nM)
Summary of the method: as §1

[4] = tested on: LXRb:RXRa (NR concentration 270 nM, RXRa partner concentration 90 nM)
Summary of the method: as §1

[5] = tested on: LXRb homodimer (NR concentration 270 nM)
Summary of the method: as §1

[6] = tested on: PPARa:RXRa (NR concentration 270 nM, RXRa partner concentration 90 nM)
Summary of the method: as §1

[7] = tested on: PPARg:RXRa (NR concentration 180 nM, RXRa partner concentration 90 nM)
Summary of the method: as §1

[8] = tested on: PPARg:RXRa 270nM:90nM, anti-RXR (NR concentration 270 nM, RXRa partner concentration 90 nM)
Summary of the method: as §1

[9] = tested on: PPARg:RXRa 30nM:10nM, anti-RXR (NR concentration 30 nM, RXRa partner concentration 10 nM)
Summary of the method: as §1

[10] = tested on: PPARg:RXRa 90nM:30nM, anti-RXR (NR concentration 90 nM, RXRa partner concentration 30 nM)
Summary of the method: as §1

Sequence | PBM binding z-score [1] | PBM binding z-score [2] | PBM binding z-score [3] | PBM binding z-score [4] | PBM binding z-score [5] | PBM binding z-score [6] | PBM binding z-score [7] | PBM binding z-score [8] | PBM binding z-score [9] | PBM binding z-score [10]
CGAACTAGCTCATCCAGGACAGTGAATACATTGA | -0.123 | -0.399 | 0.0441 | -0.293 | -0.166 | -0.4 | 0.522 | -0.572 | 0.105 | 0.154
TCATATAGGTAAATGCTAGGTGATAGTCCGATCT | 0.869 | 0.734 | -0.164 | 0.564 | -0.125 | 1.2 | 1.13 | 2.24 | 3.56 | 2.87
CCGGCTGGGGCAAAGGTTACCATACTCAGTACGA | 1.59 | 1.59 | -0.197 | 2.03 | -1.05 | 4.48 | 8.25 | 7.31 | 6.14 | 7.57
AGAATGAGGTAACCAAAGATCAGGGAAACGCTTG | -0.0845 | 3.81 | -0.311 | 0.439 | -0.22 | 1.21 | 1.15 | 0.888 | 0.575 | 0.541
CGAACGAGGGCATGAGTAGATAGCAAATGCCGAT | 0.0959 | 0.081 | -0.748 | -0.189 | -1.08 | 0.99 | 1.4 | 0.988 | 0.168 | 0.198
TCTAGCAGGCCAGAGGGTCACTAAAGAGGTACGG | 0.744 | 0.827 | -0.521 | 0.924 | -1.08 | 2.12 | 1.48 | 2.66 | 1.97 | 2.41
CCTTACGGGTCACTTCAGGTTATAGCATCGGAGT | 5.1 | 7.75 | 2.3 | 5.47 | 0.687 | 4.36 | 3.23 | 3.7 | 1.22 | 2.2
TCTCGGCGGACACGAAGGTCAGAGCTTTCCAGAG | 0.592 | 0.668 | 0.198 | 0.454 | -1.37 | 1.5 | 0.0295 | 1.04 | 1.16 | 1.08
CGTCCAAGGTCAATGCCAGGTCAGTGAAAGCATT | 7.1 | 5.52 | 3.08 | 4.42 | 1.04 | 5.11 | 4.05 | 4.59 | 1.16 | 3.45
TCTGACAGGTGAAGGTAACTCAGGTACGCAGTCG | 0.497 | 1.97 | -0.123 | 0.856 | -0.258 | 1.14 | 0.602 | 1.55 | 2.9 | 2.32
TCTCGGAGGACACGAAGATCAGAGCTTTCCAGAG | 0.203 | -0.201 | -0.688 | -0.685 | -1.08 | 0.0727 | 0.181 | 0.96 | 2.25 | 1.67
GGAGCGAGGGCAAGTTGATAGCAGAGTTTGATGG | 0.394 | 0.0427 | -0.544 | 0.219 | -0.594 | 0.728 | 0.238 | 0.276 | -0.604 | -0.121
CCTAGTAGGCCAATCTGGGTCACTCAAGGCTTGA | 0.701 | 1.69 | -0.399 | 1.2 | -0.38 | 3.58 | 3.41 | 3.08 | 0.257 | 2.26
TCGAGTAGGTTAGGGGCATTAAGAATGGCGTCGA | 0.466 | 0.479 | -0.184 | 0.739 | -0.27 | 1.34 | 1.07 | 2.13 | 1.32 | 1.98
GCTTGGAGATCAAGGTTAAGAAAGACTAAGCTAA | 0.0543 | 0.942 | -0.403 | 0.686 | -1.08 | 1.57 | 0.135 | 0.864 | 0.225 | 0.671
TCATATAGGTAATCCAGGTGAAAGTCGGCATCTA | 1.03 | 1.21 | 0.37 | 0.829 | 0.397 | 2.4 | 1.87 | 2.9 | 4.14 | 3.53
TCGAGTTGGTCAAAGGTCACACACTCGAAATGCG | 5.98 | 5.57 | 3.08 | 5.33 | 0.74 | 6.37 | 10.4 | 9.4 | 8.64 | 11.3
ACTAGCAGGCCAAGGTTGGGTCACTCAAACAAAG | -0.0834 | -0.151 | -0.416 | 0.203 | -1.03 | 1.39 | 0.643 | 1.19 | -0.515 | 0.491
TCATATAGGTAGAGGTGAAAGTCGAACGATATGA | 0.743 | 0.996 | -0.23 | 0.833 | -0.246 | 2.43 | 1.96 | 3.02 | 3.6 | 3.28
TCCTGTAGATCAGCAGGTTAAGAAAGCTGGCCAA | 0.47 | 0.36 | -0.398 | 0.304 | -0.639 | 0.87 | -0.289 | 1.6 | 2.43 | 1.83
TCATATAGGTATATGCTAGGTGAAAGTCCGATCT | 0.567 | 0.913 | 0.175 | 0.545 | -0.249 | 0.818 | 0.703 | 1.78 | 3.31 | 2.54
TCATATAGGTAAATGCAAGGTGAAAGTCCGATCT | 1.57 | 1.44 | 0.321 | 1.2 | 0.456 | 2.03 | 1.03 | 2.44 | 4.33 | 3.47
AGAATGAGGTTATACGTGGATCAGGGAAGAAAGT | 2.49 | 2.03 | 0.117 | 1.91 | 0.299 | 3.25 | 1.82 | 2.19 | 0.672 | 1.49
CCTCGGGGGACAACAGGAGGTCAGAGCTGCCAGA | 2.56 | 3.46 | 1.7 | 3.52 | 4.28 | 3.13 | 1.01 | 1.67 | 0.217 | 1.17
